The text below walks through data of PubChem BioAssay AID1069 (NMMLSC, 2008).

The assay is described as follows: activators of LNCaP cell differentiation, retest, confirmation, side scatter shift, flow cytometry (AID 1069).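 Note: LNCaP human prostate cancer cells in low-serum medium with charcoal-stripped FBS; percent of cells with raised granularity gated so DMSO controls show 10%.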 The note with it: 4 d, stronger effect = higher value.

SMILES strings stand for the structures. Calls of active or inactive are those of the source.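 Rule for the calls: active = high combined rank on largest and smallest cell-count-weighted shift across three tests, rank score above 45, floors 50 and 25 (some results past the limit were not filed as active); inactive = the rest.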

On to `Cc1oc(-c2ccc(Cl)cc2)nc1CN1CCC(C(=O)N2CCc3ccccc3C2)CC1`, for which the side scatter shift reads like this: (at 100 µM) 44.4% (inactive); (side scatter shift, at 10 µM) 17%.
The corresponding values for `COc1ccccc1N1CCN(C(=O)CCn2c(=O)[nH]c3ccsc3c2=O)CC1` are 19.4% (inactive) and 1.7%.
The corresponding values for `Cn1c(=O)cc(SCC(=O)NCCCN2CCN(c3ccc(F)cc3)CC2)c2ccccc21` are 46.7% (inactive) and 8.35%.
The corresponding values for `O=C(c1ccc2c(c1)OCCO2)N1CCCCC1` are 7.7% (inactive) and 8.05%.
In the case of `O=C(Nc1c(C(=O)N2CCOCC2)cnn1-c1ccccc1)c1ccco1`, the side scatter shift (at 100 µM) was 7.5% (inactive) and the side scatter shift (side scatter shift, at 10 µM) amounted to 5.15%.
On the same counts, the results for `CCN1CCCC1CNC(=O)c1cc2c(-c3ccc(Cl)cc3)nn(C)c2s1` (stereo not drawn) are 35.7% (active) and 56.7%.
Consider `CCN(CCNC(=O)C1CCN(Cc2nc(-c3ccc(Cl)cc3)oc2C)CC1)c1ccccc1`, for which the side scatter shift (at 100 µM) is 25% (inactive) and the side scatter shift (side scatter shift, at 10 µM) was determined as 26.4%.
The corresponding values for `CCOC(=O)c1ccccc1NC(=O)Cn1c(-c2nonc2N)nc2ccccc21` are 30.6% (active) and 27.1%.
On the same counts, the results for `OCc1nc2ccccc2n1CCCOc1ccccc1` are 6.7% (inactive) and 5.1%.
On the same counts, the results for `Cc1cccc(-c2nc(CN3CCCC(C(=O)NC4CCCC4)C3)c(C)o2)c1` (stereo not drawn) are 13.8% (inactive) and 8.5%.
Take `CCN(CC)CCNC(=O)c1nn(-c2ccc(C)cc2)c(=O)c2c1c1ccccc1n2C`: the side scatter shift is 50% (inactive) (at 100 µM) and 5.55% (side scatter shift, at 10 µM).
On the same counts, the results for `COc1ccc(N2CCN(CCCNC(=O)CC3Oc4ccc(C)cc4NC3=O)CC2)cc1` (stereo not drawn) are 50% (active) and 9.05%.
As for `Cc1nc2c3cnn(-c4ccccc4)c3ncn2n1`, the side scatter shift runs as follows: (at 100 µM) 5% (inactive); (side scatter shift, at 10 µM) 1.75%.
On the same counts, the results for `COc1ccccc1CNC(=O)C1CCN(Cc2nc(-c3cccc(Cl)c3)oc2C)CC1` are 33.3% (inactive) and 3.35%.
